From PubChem BioAssay
For some assays here: Entries with a potency or affinity are not part of this list. Calls of active or inactive are those of the source. Unless noted, no rule for the calls is given here.

Legend:
[1] = antimalarial activity against Dd2 strain (AID 2302;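 active = growth inhibition above 50% at the single 2 µM test dose, taken to imply half-maximal potency below 2 µM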;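 also: 0% = DMSO untreated growth and 100% = chloroquine plus artemisinin killed control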); settings: P. falciparum Dd2 in RBCs, LDH growth readout, 72 h; at 2 µM; stronger effect = higher value
[2] = HepG2 cytotoxicity, primary screen, cytotoxicity control for P. falciparum antimalarial project, cell-based, ATP luminescence (AID 2303;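 active = inhibition above 50%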;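 also: 0% = DMSO wells and 100% = digitonin-killed cells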); settings: HepG2 viability, 24-48 h, at 10 µM, stronger effect = higher value
[3] = target: L-lactate dehydrogenase (Plasmodium falciparum (isolate CDC / Honduras)) (UniProt Q27743); assay: PfLDH activity inhibition – cell lysate, 3D7 strain, counter-screen for P. falciparum growth inhibition project (AID 2304);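 also: 0% = vehicle and 100% = reference inhibitor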; settings: P. falciparum 3D7 crude extract, LDH APAD/NBT absorbance; at 2 µM; stronger effect = higher value
Chain of L-lactate dehydrogenase (Plasmodium falciparum (isolate CDC / Honduras)) (Q27743 whole entry, looked up): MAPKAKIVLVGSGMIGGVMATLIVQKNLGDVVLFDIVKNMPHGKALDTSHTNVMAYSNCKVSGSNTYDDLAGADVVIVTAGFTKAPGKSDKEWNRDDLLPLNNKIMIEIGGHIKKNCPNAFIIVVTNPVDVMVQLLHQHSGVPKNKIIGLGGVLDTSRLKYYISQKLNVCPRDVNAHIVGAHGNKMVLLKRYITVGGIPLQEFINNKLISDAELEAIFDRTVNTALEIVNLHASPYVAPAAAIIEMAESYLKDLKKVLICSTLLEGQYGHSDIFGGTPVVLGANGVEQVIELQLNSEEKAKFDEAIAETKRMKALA

[4] = inhibition of 3D7 malaria parasite growth – strain 3D7 (AID 2306);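 also: 0% = DMSO wells and 100% = chloroquine plus artemisinin control wells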; settings: P. falciparum 3D7 erythrocytic growth, LDH absorbance, 72 h; at 2 µM; stronger effect = higher value
[5] = target: Calcium-dependent protein kinase 1 (Plasmodium falciparum (isolate 3D7)) (UniProt P62344); assay: PfCDPK1 kinase inhibitors, biochemical, TCAMS library (AID 1159585; cut-off not given, nearly all actives have IC50 up to about 0.98 µM;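 also: inhibitors leave more ATP so luminescence rises with inhibition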); settings: recombinant PfCDPK1, Kinase-Glo ATP depletion luminescence
Chain of Calcium-dependent protein kinase 1 (Plasmodium falciparum (isolate 3D7)) (P62344 whole entry, looked up): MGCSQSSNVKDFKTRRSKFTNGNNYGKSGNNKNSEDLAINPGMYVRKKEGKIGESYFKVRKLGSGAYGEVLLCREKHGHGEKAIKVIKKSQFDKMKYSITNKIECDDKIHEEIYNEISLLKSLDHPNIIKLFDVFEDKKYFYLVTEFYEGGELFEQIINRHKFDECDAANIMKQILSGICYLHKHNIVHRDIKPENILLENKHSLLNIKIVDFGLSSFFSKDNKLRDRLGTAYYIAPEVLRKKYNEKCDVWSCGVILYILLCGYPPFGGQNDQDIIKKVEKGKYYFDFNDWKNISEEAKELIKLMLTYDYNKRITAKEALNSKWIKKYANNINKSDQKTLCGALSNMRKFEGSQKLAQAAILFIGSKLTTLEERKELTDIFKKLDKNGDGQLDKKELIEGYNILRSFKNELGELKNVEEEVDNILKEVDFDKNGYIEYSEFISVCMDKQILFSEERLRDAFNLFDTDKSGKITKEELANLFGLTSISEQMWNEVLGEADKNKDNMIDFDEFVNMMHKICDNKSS

[6] = target: Plasmodium falciparum protein kinase 6 (PK6, PF3D7_1337100) (UniProt Q8IDW1); assay: PfPK6 kinase inhibitors, biochemical, TCAMS library (AID 1159586); settings: recombinant PfPK6, Kinase-Glo ATP depletion luminescence
Chain of Plasmodium falciparum protein kinase 6 (PK6, PF3D7_1337100) (Q8IDW1 1-305): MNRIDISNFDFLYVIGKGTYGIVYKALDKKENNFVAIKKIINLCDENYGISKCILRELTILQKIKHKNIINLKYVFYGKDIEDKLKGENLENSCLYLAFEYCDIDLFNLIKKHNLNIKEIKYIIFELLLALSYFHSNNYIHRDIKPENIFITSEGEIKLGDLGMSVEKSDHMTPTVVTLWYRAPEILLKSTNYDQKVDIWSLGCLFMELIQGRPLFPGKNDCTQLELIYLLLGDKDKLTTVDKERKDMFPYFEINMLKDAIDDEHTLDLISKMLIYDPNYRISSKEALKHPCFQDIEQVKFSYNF

[7] = target: Protein kinase 7 (PK7), Plasmodium falciparum 3D7 (PF3D7_0213400) (UniProt Q7YTF7); assay: inhibition of Plasmodium PK7 catalytic activity – biochemical, TCAMS antimalarial set, Kinase-Glo luminescence (AID 1159587); settings: recombinant PfPK7, Kinase-Glo ATP depletion luminescence
Chain of Protein kinase 7 (PK7), Plasmodium falciparum 3D7 (PF3D7_0213400) (Q7YTF7 1-343): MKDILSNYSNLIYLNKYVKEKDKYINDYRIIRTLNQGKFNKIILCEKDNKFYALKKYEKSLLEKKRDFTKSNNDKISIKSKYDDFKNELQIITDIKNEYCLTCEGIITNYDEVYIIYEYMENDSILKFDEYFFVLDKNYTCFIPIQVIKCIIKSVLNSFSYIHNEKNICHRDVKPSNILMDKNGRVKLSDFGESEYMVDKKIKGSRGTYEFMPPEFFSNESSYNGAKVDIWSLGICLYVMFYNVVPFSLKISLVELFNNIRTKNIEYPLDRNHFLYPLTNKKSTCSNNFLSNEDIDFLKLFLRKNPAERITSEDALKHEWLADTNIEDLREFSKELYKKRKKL

[8] = target: Calcium-dependent protein kinase 4 (Plasmodium falciparum (isolate 3D7)) (UniProt Q8IBS5); assay: PfCDPK4 kinase inhibitors, biochemical, TCAMS library (AID 1159588; cut-off not given, nearly all actives have IC50 up to about 0.91 µM); settings: recombinant PfCDPK4, Kinase-Glo ATP depletion luminescence
Chain of Calcium-dependent protein kinase 4 (Plasmodium falciparum (isolate 3D7)) (Q8IBS5 whole entry, looked up): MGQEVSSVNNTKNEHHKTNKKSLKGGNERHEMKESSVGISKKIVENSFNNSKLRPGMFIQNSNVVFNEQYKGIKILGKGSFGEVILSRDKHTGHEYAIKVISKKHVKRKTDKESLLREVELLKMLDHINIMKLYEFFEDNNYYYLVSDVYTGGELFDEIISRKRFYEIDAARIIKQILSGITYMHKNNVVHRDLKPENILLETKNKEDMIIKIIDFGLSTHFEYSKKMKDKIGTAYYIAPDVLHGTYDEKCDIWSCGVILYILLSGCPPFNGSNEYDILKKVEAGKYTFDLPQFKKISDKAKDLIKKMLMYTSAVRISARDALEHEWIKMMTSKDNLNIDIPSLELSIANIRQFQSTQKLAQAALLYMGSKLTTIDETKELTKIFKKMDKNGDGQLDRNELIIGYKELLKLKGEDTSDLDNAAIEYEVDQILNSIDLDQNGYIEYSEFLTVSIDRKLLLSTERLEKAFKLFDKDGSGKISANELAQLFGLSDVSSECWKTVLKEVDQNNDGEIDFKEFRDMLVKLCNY

C=C[C@H]1CN(CCCCCCC)CC[C@H]1C[C@@H](Cc1ccnc2ccc(OC)cc12)OC(=O)[C@](OC)(c1ccccc1)C(F)(F)F
inactive: inhibition [2] 12% | inhibition [3] 7% | outcome [5] | outcome [6] | outcome [7] | outcome [8]
active: growth inhibition [1] 96% | growth inhibition [4] 96%

COc1cccc(-c2cnc(N)c(-c3nc4cc(Cl)c(F)cc4[nH]3)c2)c1
active: growth inhibition [4] 100%
inactive: growth inhibition [1] 26% | inhibition [2] 37% | inhibition [3] 6% | outcome [5] | outcome [6] | outcome [7] | outcome [8]

CC(C)CCn1c(Sc2ccc(C#N)c([N+](=O)[O-])c2)nnc1-c1ccccc1Cl
active: growth inhibition [4] 93%
inactive: growth inhibition [1] 38% | inhibition [2] 20% | inhibition [3] 3% | outcome [5] | outcome [6] | outcome [7] | outcome [8]

Cc1ccccc1CNC(=O)Nc1cccc(-c2csc(N=C(N)N)n2)c1
inactive: growth inhibition [1] 14% | inhibition [2] 2% | inhibition [3] -2% | outcome [5] | outcome [6] | outcome [7] | outcome [8]
active: growth inhibition [4] 99%

O=C(Nc1ccc(-c2nc3ccccc3[nH]2)cc1)c1ccc(-c2cccc([N+](=O)[O-])c2)o1
inactive: inhibition [2] 47% | inhibition [3] -2% | outcome [5] | outcome [6] | outcome [7] | outcome [8]
active: growth inhibition [1] 97% | growth inhibition [4] 101%

O=C(NCCCCCN1CCC(c2c[nH]c3ccccc23)CC1)Nc1ccc(Cl)c(Cl)c1
active: growth inhibition [4] 92%
inactive: growth inhibition [1] -4% | inhibition [2] 42% | inhibition [3] 6% | outcome [5] | outcome [6] | outcome [7] | outcome [8]

COc1ccccc1CNC(=O)c1cc(OC)c(OC)cc1NC(=O)c1cccs1
inactive: inhibition [2] 12% | inhibition [3] 3% | outcome [5] | outcome [6] | outcome [7] | outcome [8]
active: growth inhibition [1] 71% | growth inhibition [4] 88%

CCCC(=O)c1cnc2c(OCCCc3cnc[nH]3)cccc2c1Nc1c(C)cccc1C
inactive: growth inhibition [1] 14% | inhibition [2] 20% | inhibition [3] 3% | outcome [5] | outcome [6] | outcome [7] | outcome [8]
active: growth inhibition [4] 98%

COc1ccc(NC(=O)[C@H](Cc2ccccc2)Nc2cc(C)nc(NCCN3CCCC3)n2)cc1
inactive: growth inhibition [1] 3% | inhibition [2] 15% | inhibition [3] -2% | outcome [5] | outcome [6] | outcome [7] | outcome [8]
active: growth inhibition [4] 97%

Cc1cc(OCc2ccccc2)c(OCc2ccccc2)cc1C(O)CN(C)Cc1ccccc1 (configuration not stated)
active: growth inhibition [1] 87% | growth inhibition [4] 96%
inactive: inhibition [2] 14% | inhibition [3] -2% | outcome [5] | outcome [6] | outcome [7] | outcome [8]

CCc1nc(N)nc(N)c1CCCOc1ccccc1Cl
inactive: growth inhibition [1] 13% | inhibition [3] 1% | outcome [5] | outcome [6] | outcome [7] | outcome [8]
active: inhibition [2] 61% | growth inhibition [4] 92%

COc1ccc(-c2nc3cccnc3n2CC(=O)Nc2cc(Cl)c(Cl)cc2Cl)c(OC)c1
active: inhibition [2] 99% | growth inhibition [4] 100%
inactive: growth inhibition [1] 17% | inhibition [3] 1% | outcome [5] | outcome [6] | outcome [7] | outcome [8]

COc1cccc(-c2cc(C(=O)Nc3cc(Oc4ccc(O)cc4)cc([N+](=O)[O-])c3)on2)c1
active: growth inhibition [4] 89%
inactive: growth inhibition [1] 30% | inhibition [2] 16% | inhibition [3] 7% | outcome [5] | outcome [6] | outcome [7] | outcome [8]

c1cncc(CCNCc2ccc(-c3ccc(CNC4Cc5ccccc5C4)cc3)cc2)c1
inactive: growth inhibition [1] 29% | inhibition [2] 32% | inhibition [3] 1% | outcome [5] | outcome [6] | outcome [7] | outcome [8]
active: growth inhibition [4] 92%

CC(=O)Nc1nc(-c2ccccc2)[nH]c1C(N)=O
inactive: growth inhibition [1] -2% | inhibition [2] 10% | inhibition [3] 4% | outcome [5] | outcome [6] | outcome [7] | outcome [8]
active: growth inhibition [4] 99%

CCOc1cc(C(=O)NCCN2CCCCC2)ccc1-c1nc2ccc(Cl)cc2[nH]1
active: growth inhibition [4] 99%
inactive: growth inhibition [1] 8% | inhibition [2] 4% | inhibition [3] -3% | outcome [5] | outcome [6] | outcome [7] | outcome [8]

COc1ccc(CCNC(=O)c2cc(C)ccc2O)cc1-c1ccc(C(C)(C)C)cc1
inactive: inhibition [2] 1% | inhibition [3] -6% | outcome [5] | outcome [6] | outcome [7] | outcome [8]
active: growth inhibition [1] 94% | growth inhibition [4] 97%

CC(C)C[C@@H](/C=N/N1CCNC1=O)NC(=O)[C@H](CC(C)C)NC(=O)c1ccc(OCCN2CCOCC2)cc1
inactive: inhibition [2] 21% | inhibition [3] -4% | outcome [5] | outcome [6] | outcome [7] | outcome [8]
active: growth inhibition [1] 89% | growth inhibition [4] 97%

OCC1CCN(Cc2cccc(C#Cc3cc4ncnc(Nc5ccc(OCc6cccc(F)c6)c(Cl)c5)c4s3)n2)CC1
inactive: inhibition [2] 41% | inhibition [3] 1% | outcome [5] | outcome [6] | outcome [7] | outcome [8]
active: growth inhibition [1] 95% | growth inhibition [4] 99%
